# Results filed as inconclusive are left out. A call without a number means that no potency is given here. Active and inactive are the calls of the source. Calls follow the shape of the dose curve; as a rule, active = well fitted inhibition curve with a large enough effect; inconclusive = small, poorly fitted or top-dose-only effect; inactive = no such curve, though single readings can be large or run the other way.
# Target: Retinaldehyde dehydrogenase 3 (Homo sapiens) (UniProt P47895)
# Experiment: qHTS for Inhibitors of the Aldehyde Dehydrogenase Family (ALDH1A3) Confirmatory screens (AID 2061311); also: potency is read from the fitted curve at half-maximal effect; nearly all actives have a fitted effect of over 60% in size
# Details: ALDH inhibition qHTS; series mostly up to 46 µM
row,Compound,Potency
1,c1cc2c(cc1CNc1ccc(N3CCOCC3)cc1)OCO2,6.34 µM (active)
2,Cc1ccsc1CN(C)c1ncnc2ccc(-c3ccoc3)cc12,22.5 µM (active)
3,O=C(O)c1ccc(-c2noc(-c3ccccc3F)n2)cc1,0.565 µM (active)
4,CC(=O)Nc1sc2c(c1-c1nc3ccccc3o1)CCN(C(C)C)C2,12.6 µM (active)
5,COc1cccc(-c2nc(-c3ccc(C(=O)O)cc3)no2)c1,0.504 µM (active)
6,COc1cccc(C2c3c(ncn(-c4ccccc4-c4ccccc4)c3=N)Oc3ccc4ccccc4c32)c1 (stereo not drawn),15.8 µM (active)
7,Oc1ccccc1C1Nc2cccc3cccc(c23)N1,12.7 µM (active)

# Target: Retinal dehydrogenase 2 (Homo sapiens) (UniProt O94788)
# Experiment: qHTS for Inhibitors of the Aldehyde Dehydrogenase Family (ALDH1A2) Confirmation screens (AID 2061314); also: nearly all actives have a fitted effect of over 65% in size; also: potency is read from the fitted curve at half-maximal effect
# Details: ALDH1A2 enzyme inhibition qHTS confirmation; series mostly up to 45.9 µM
row,Compound,Potency
1,N#Cc1nc(Nc2cccc([N+](=O)[O-])c2)nc(NC2CCCC2)n1,6.34 µM (active)
2,Cc1ccc(S(=O)(=O)Nc2cc(F)ccc2C(=O)Nc2nc(-c3ccccc3)cs2)cc1,5.04 µM (active)
3,O=C(O)c1ccc(O)c2ncc(N3CC(N4CCOCC4)C3)cc12,15.9 µM (active)
4,Cc1ccc(CNc2ccc(N3CCCCC3)cc2)cc1,28.3 µM (active)
5,C=C1CN(Cc2ccc(C(=O)Nc3ccccc3N)cc2)C(=O)c2ccccc21,inactive
6,NC(=O)C1CCN(c2ncc(-c3ccc4c(c3)OC(F)(F)O4)s2)CC1,inactive
7,CCOC(=O)C1CCN(c2ncc(-c3ccc4c(c3)OCCCO4)s2)CC1,4 µM (active)
8,COc1ccc(C2Nc3ccccc3C(=O)N2Cc2ccccc2)cc1COc1ccc(C#N)cc1 (stereo not drawn),0.896 µM (active)
9,Oc1ccc(COC2CCN(Cc3ccccc3)C2)c2cccnc12 (stereo not drawn),inactive
10,O=C(NCc1ccccc1)C1CCN(c2nc(-c3ccc(Br)cc3)cs2)CC1,inactive
11,Cc1ccccc1Nc1nc(C#N)nc(NC2CCCC2)n1,12.7 µM (active)
12,Cc1ccsc1CN(C)c1ncnc2ccc(-c3ccoc3)cc12,11.3 µM (active)
13,O=C(O)c1ccc(-c2noc(-c3ccccc3F)n2)cc1,inactive
14,COc1cccc(-c2nc(-c3ccc(C(=O)O)cc3)no2)c1,inactive
15,COc1cccc(C2c3c(ncn(-c4ccccc4-c4ccccc4)c3=N)Oc3ccc4ccccc4c32)c1 (stereo not drawn),7.98 µM (active)

# Target: Retinaldehyde dehydrogenase 3 (Homo sapiens) (UniProt P47895)
# Experiment: qHTS for Inhibitors of the Aldehyde Dehydrogenase Family (ALDH1A3) Primary screen (AID 2061315)
# Details: ALDH inhibition qHTS; series mostly up to 56 µM
row,Compound,Potency
1,N#Cc1nc(Nc2cccc([N+](=O)[O-])c2)nc(NC2CCCC2)n1,inactive
2,Cc1ccc(S(=O)(=O)Nc2cc(F)ccc2C(=O)Nc2nc(-c3ccccc3)cs2)cc1,inactive
3,O=C(O)c1ccc(O)c2ncc(N3CC(N4CCOCC4)C3)cc12,inactive
4,C=C1CN(Cc2ccc(C(=O)Nc3ccccc3N)cc2)C(=O)c2ccccc21,inactive
5,NC(=O)C1CCN(c2ncc(-c3ccc4c(c3)OC(F)(F)O4)s2)CC1,inactive
6,COc1ccc(C2Nc3ccccc3C(=O)N2Cc2ccccc2)cc1COc1ccc(C#N)cc1 (stereo not drawn),inactive
7,Oc1ccc(COC2CCN(Cc3ccccc3)C2)c2cccnc12 (stereo not drawn),inactive
8,O=C(NCc1ccccc1)C1CCN(c2nc(-c3ccc(Br)cc3)cs2)CC1,inactive
9,Cc1ccccc1Nc1nc(C#N)nc(NC2CCCC2)n1,inactive
10,Cc1ccsc1CN(C)c1ncnc2ccc(-c3ccoc3)cc12,inactive
11,COc1cccc(C2c3c(ncn(-c4ccccc4-c4ccccc4)c3=N)Oc3ccc4ccccc4c32)c1 (stereo not drawn),inactive
